Reference: PubChem BioAssay AID1259349 (Broad Institute, 2017)
Among all 17,000 compounds or so, about 1,100 (6.5%) were called active. The sample holds actives, similar compounds and a random draw of the others, so the mix is not that of the screen.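 The calls were made as follows: active = z-score of -3 or lower, meaning strong loss of probe binding signal; inactive = the rest.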

Target: Insulin-degrading enzyme (Homo sapiens) (UniProt P14735)
Test: displacers of FL-6b probe from IDE – biochemical, fluorescence anisotropy, probe displacement, primary screen (AID 1259349);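 also: His-tagged human IDE residues 42-1019 made in E. coli with 30 nM FL-6b probe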
Conditions: purified IDE, FL-6b probe fluorescence polarization; at 20 µM; active compounds read low

Sequence of Insulin-degrading enzyme (Homo sapiens) (P14735 42-1019 limits assumed): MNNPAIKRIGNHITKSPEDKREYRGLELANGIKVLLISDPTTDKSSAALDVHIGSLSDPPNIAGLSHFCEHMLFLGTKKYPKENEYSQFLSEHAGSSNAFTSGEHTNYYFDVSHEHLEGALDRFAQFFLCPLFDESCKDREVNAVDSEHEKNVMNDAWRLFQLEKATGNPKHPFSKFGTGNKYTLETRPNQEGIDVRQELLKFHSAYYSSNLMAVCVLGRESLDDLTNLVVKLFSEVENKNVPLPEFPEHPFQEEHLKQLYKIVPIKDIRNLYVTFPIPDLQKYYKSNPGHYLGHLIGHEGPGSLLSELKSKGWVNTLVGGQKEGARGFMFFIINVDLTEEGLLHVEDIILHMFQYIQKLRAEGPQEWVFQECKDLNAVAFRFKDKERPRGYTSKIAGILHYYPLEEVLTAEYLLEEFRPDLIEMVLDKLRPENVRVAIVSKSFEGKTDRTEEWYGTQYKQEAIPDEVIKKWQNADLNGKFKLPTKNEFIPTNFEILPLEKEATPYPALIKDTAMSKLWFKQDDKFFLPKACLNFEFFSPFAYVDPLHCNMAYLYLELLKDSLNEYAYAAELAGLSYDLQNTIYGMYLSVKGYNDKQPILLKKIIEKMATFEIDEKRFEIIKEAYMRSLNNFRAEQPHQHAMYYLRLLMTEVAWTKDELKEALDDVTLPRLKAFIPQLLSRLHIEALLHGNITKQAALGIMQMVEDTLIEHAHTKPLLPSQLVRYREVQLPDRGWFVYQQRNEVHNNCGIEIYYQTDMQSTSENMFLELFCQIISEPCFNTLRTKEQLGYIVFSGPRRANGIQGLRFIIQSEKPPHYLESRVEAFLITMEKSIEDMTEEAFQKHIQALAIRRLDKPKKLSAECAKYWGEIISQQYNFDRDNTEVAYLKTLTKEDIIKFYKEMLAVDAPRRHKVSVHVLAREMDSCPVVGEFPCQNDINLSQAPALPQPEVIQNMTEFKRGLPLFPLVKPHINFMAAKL

z-score, active:
N#C[C@H]1[C@@H](c2ccc(-c3ccccc3F)cc2)[C@H](CO)N1C(=O)c1ccccn1 -3.67
COc1ccccc1C#Cc1ccc([C@H]2[C@H](CO)N3CCCCN(C(=O)C4CCC4)C[C@@H]23)cc1 -12.3
O=C(c1ccncc1)N1CCCCN2[C@H](CO)[C@H](c3ccc(-c4ccccc4)cc3)[C@H]2C1 -4.53
COc1ccccc1C#Cc1ccc([C@@H]2[C@H](CO)N3CCCCN(CCC(F)(F)F)C[C@@H]23)cc1 -8.07
O=C(C1CCC1)N1CC(=O)N2[C@@H](CO)[C@@H](c3ccc(C#Cc4cccc(F)c4)cc3)[C@@H]2C1 -4.35
COc1cccc(C(=O)Nc2ccc3c(c2)C(=O)N(C)[C@H]2CC[C@@H](CC(=O)N[C@H](C)c4ccccc4)O[C@H]2CO3)c1 -4.24

z-score, inactive:
CN(C)CC(=O)N1[C@H](C#N)[C@H](c2ccccc2-c2cccc(C(=O)N(C)C)c2)[C@@H]1CO 4.1
COc1ccc2c3c([nH]c2c1)[C@H](CO)N(Cc1nccs1)CC31CCN(Cc2cccnc2)CC1 -0.878
CCCNC(=O)N1[C@H](C#N)[C@@H](c2ccccc2)[C@H]1CO 3.95
COc1ccc2c3c([nH]c2c1)[C@H](CO)N(C(C)=O)CC31CN(S(=O)(=O)c2cccs2)C1 0.716
COCC(=O)Nc1ccc2c(c1)OC[C@@H](C)N(Cc1ccccc1C(=O)O)C[C@@H](C)[C@H](OC)CN(C)C2=O 1.82
CCCNC(=O)N1CC2(CN(C(=O)c3cnccn3)C2)c2c([nH]c3cc(OC)ccc23)[C@@H]1CO -1.28
COCC(=O)N1CCCCN2[C@H](CO)[C@H](c3ccc(-c4ccc(OC)cc4)cc3)[C@H]2C1 -1.33
COc1cccc(C#Cc2ccc([C@@H]3[C@H]4CN(C(=O)Cc5ccccc5)CC(=O)N4[C@H]3CO)cc2)c1 -0.17
CCCNC(=O)N1[C@@H]2Cn3c(ccc(-c4ccc(OC)cc4)c3=O)[C@H]1[C@@H](C(=O)NC1CCC1)[C@@H]2CO -0.305
CCCNC(=O)N1[C@H](C#N)[C@@H](c2ccc(C3=CCCC3)cc2)[C@H]1CO 0.0932
CN1C(=O)c2cc(NC(=O)Nc3ccccc3Cl)ccc2OC[C@H]2O[C@H](CC(=O)NCCCN3CCOCC3)CC[C@H]21 -1.04
O=C(CC1CC1)N1CC(=O)N2[C@H](CO)[C@H](c3ccc(C#Cc4ccc(F)cc4)cc3)[C@@H]2C1 3.38
OC[C@@H]1[C@H](c2ccc(C3=CCCC3)cc2)[C@H]2CN(Cc3ccncc3)CCCCN12 1.19
COc1ccc2c3c([nH]c2c1)[C@@H](CO)N(Cc1cc(F)ccc1F)CC31CN(C(=O)C2CCC2)C1 -1.31
O=C(C[C@H]1CC[C@@H]2NC[C@H](O)COC[C@H]2O1)NCCN1CCCCC1 -0.195
O=C1CN(S(=O)(=O)Cc2ccccc2)C[C@@H]2[C@@H](c3ccc(C#Cc4ccccc4)cc3)[C@@H](CO)N12 -0.431
COc1ccc(C#Cc2ccc([C@H]3[C@H]4CN(C(=O)c5cccnc5)CC(=O)N4[C@H]3CO)cc2)cc1 -0.5
OC[C@@H]1[C@@H](c2ccc(-c3ccccc3F)cc2)[C@@H]2CN(Cc3cncnc3)CCCCN12 -0.419
C[C@@H]1COCc2cn(nn2)CC[C@H](C)C(=O)N1 0.508
CN(C)C(=O)c1cccc(-c2ccc([C@H]3[C@H](CO)N4C(=O)CN(C(=O)C5CCCCC5)C[C@@H]34)cc2)c1 1.54
CCCNC(=O)N1CC(=O)N2[C@H](CO)[C@@H](c3ccc(-c4ccc(F)cc4)cc3)[C@H]2C1 -0.254
O=C(Cc1ccccn1)N[C@H]1CC[C@H](CCNS(=O)(=O)c2cccc(F)c2)O[C@@H]1CO 0.0602
COc1ccc(C#Cc2ccc([C@H]3[C@@H](CO)N4CCCCN(C(=O)Nc5ccccc5)C[C@H]34)cc2)cc1 4.38
CC(C)(O)C#Cc1ccc([C@H]2[C@H]3CN(C(=O)c4ccncc4)CCCCN3[C@H]2CO)cc1 0.748
COc1cccc(S(=O)(=O)Nc2ccc3c(c2)[C@@H]2C[C@@H](CC(=O)NC4CCCCC4)O[C@H](CO)[C@@H]2O3)c1 -0.362
CN(C)CC#Cc1ccc([C@H]2[C@H](CO)N3CCCCN(CC4CC4)C[C@@H]23)cc1 3
CC(C)C#Cc1ccc([C@H]2[C@H](CO)N3CCCCN(C(=O)c4ccc(F)cc4)C[C@@H]23)cc1 1.11
CC(C)C#Cc1ccc([C@H]2[C@@H](C#N)N(C(=O)CN(C)C)[C@H]2CO)cc1 0.732
